About 83,000 compounds went through this panel and 20% of them were active in at least one assay; those are over-represented in the sample as a whole.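 Plates (96-well) were seeded with cells, treated with compound at one concentration, and incubated for 48 hours before percent growth was determined.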 The source made the active and inactive calls. Rule for the calls: active = growth percent below 10; inactive = the rest.
Experiments:
Assay in all cases: NCI-60 one-dose screen, 48 h (100 = growth as untreated, 0 = no growth, -100 = all killed)
[1] = test system: HCT-15 colon; details: 10 µM unless noted
[2] = test system: HT29 colon; details: 10 µM unless noted
[3] = test system: SNB-75 CNS; details: 10 µM unless noted
[4] = test system: SNB-19 CNS; details: 10 µM unless noted
[5] = test system: U251 CNS; details: 10 µM unless noted
[6] = test system: PC-3 prostate; details: 10 µM unless noted
[7] = test system: SK-MEL-5 melanoma; details: 10 µM unless noted
[8] = test system: UACC-62 melanoma; details: 10 µM unless noted
[9] = test system: LOX IMVI melanoma; details: 10 µM unless noted
[10] = test system: SK-MEL-28 melanoma; details: 10 µM unless noted
[11] = test system: SK-MEL-2 melanoma; details: 10 µM unless noted
[12] = test system: EKVX NSCLC; details: 10 µM unless noted
[13] = test system: SN12C renal; details: 10 µM unless noted
[14] = test system: UO-31 renal; details: 10 µM unless noted
[15] = test system: TK-10 renal; details: 10 µM unless noted
[16] = test system: ACHN renal; details: 10 µM unless noted
[17] = test system: CAKI-1 renal; details: 10 µM unless noted
[18] = test system: HL-60(TB) leukemia; details: 10 µM unless noted
[19] = test system: CCRF-CEM leukemia; details: 10 µM unless noted
[20] = test system: A498 renal; details: 10 µM

Measured: growth

COC(=O)[C@@H](C[C@H](Cc1ccccc1)NC(=O)c1csc([C@@H](C[C@H](C(C)C)N(C)C(=O)[C@@H](NC(=O)[C@H]2CCCCN2C)C(C)C)OC(C)=O)n1)NC(=O)OCc1ccccc1
active: [1] 9.05% [9.5 µM] | [2] -19.6% [9.5 µM] | [5] 6.82% [9.5 µM] | [7] -3.63% [9.5 µM] | [10] -52.6% [9.5 µM] | [11] -10.4% [9.5 µM] | [18] -40.2% [9.5 µM] | [19] 6.42% [9.5 µM]
inactive: [3] 25.6% [9.5 µM] | [4] 25.4% [9.5 µM] | [6] 32.2% [9.5 µM] | [8] 27.1% [9.5 µM] | [9] 14.7% [9.5 µM] | [12] 51.5% [9.5 µM] | [13] 15% [9.5 µM] | [14] 27.3% [9.5 µM] | [15] 45.2% [9.5 µM] | [16] 16.4% [9.5 µM] | [17] 35.1% [9.5 µM]

CCOc1ccccc1C(=O)OCC(Cl)(Cl)Cl
inactive: [1] 110% | [2] 96.4% | [3] 98.3% | [4] 107% | [5] 102% | [6] 96.5% | [7] 106% | [8] 107% | [9] 104% | [10] 118% | [11] 116% | [12] 109% | [13] 102% | [14] 94.4% | [15] 99.6% | [16] 111% | [17] 98.7% | [20] 88.5% | [19] 104%

CC1=C2[C@@H](CC1)[C@]1(C)O[C@@](C(C)C)(C[C@H]1O)[C@H]2OC(=O)C1CC1c1ccccc1 (some centres not stated)
inactive: [1] 89.8% | [2] 103% | [3] 88% | [4] 102% | [5] 84.3% | [6] 56.9% | [7] 85.4% | [8] 75.6% | [9] 93.3% | [10] 105% | [11] 87.7% | [12] 88% | [13] 91.7% | [14] 74.7% | [15] 104% | [16] 84.2% | [17] 79.5% | [20] 72.7% | [19] 74.9%

O=[N+]([O-])c1cnc[nH]1
inactive: [1] 112% | [2] 95.1% | [3] 93.1% | [4] 104% | [5] 99.6% | [6] 96.5% | [7] 106% | [8] 96.3% | [9] 97.8% | [10] 114% | [11] 102% | [12] 109% | [13] 103% | [14] 94.8% | [15] 111% | [16] 118% | [17] 99% | [18] 134% | [19] 103%

C=CCCCN=C=S
inactive: [1] 55.4% | [2] 37.4% | [3] 64.2% | [4] 84.2% | [5] 79.5% | [6] 87% | [7] 95.1% | [8] 63.4% | [9] 53.8% | [10] 83.2% | [11] 56% | [12] 92.7% | [13] 60.1% | [14] 70% | [15] 69.1% | [16] 77.9% | [17] 83.3% | [20] 76% | [19] 50.1%

C[C@]12CCc3sc(-c4ccccc4O)nc3C1=CC[C@@H]1[C@@H]2CC[C@]2(C)C(=O)CC[C@@H]12
inactive: [1] 98% | [2] 104% | [3] 95.5% | [4] 101% | [5] 102% | [6] 98.9% | [7] 110% | [8] 94.3% | [9] 104% | [10] 113% | [11] 105% | [12] 99.7% | [13] 101% | [14] 85.8% | [15] 104% | [16] 98.8% | [17] 83.5% | [18] 103% | [19] 118%

CC(C)OC(=O)[C@H](C)NP(=O)(Oc1ccccc1)C1CCCN(O)C1=O (some centres not stated)
inactive: [1] 93.1% | [2] 91.7% | [3] 108% | [4] 98.8% | [5] 105% | [6] 94.5% | [7] 99.2% | [8] 71.8% | [9] 85.3% | [10] 52.2% | [11] 94.1% | [12] 93.4% | [13] 99.2% | [14] 86.2% | [15] 99.5% | [16] 79.4% | [17] 104% | [18] 94.1% | [19] 91.3%

COc1ccc2nc(NC(=O)COc3cc(/C=C\c4cc(OC)c(OC)c(OC)c4)ccc3OC)sc2c1
inactive: [1] 15.5% | [2] 10.3% | [4] 31.5% | [5] 20.4% | [6] 30.4% | [7] 10.8% | [8] 33.8% | [10] 43.5% | [11] 16.7% | [12] 44.7% | [13] 45.3% | [14] 14.7% | [15] 23.6% | [16] 42.8% | [19] 22.6%
active: [3] -5.27% | [9] 8.81% | [17] 6.25% | [20] -5.19%

COC(=O)[C@@]1(C)CC[C@]2(C)CC[C@]3(C)C4=CC(=O)c5c(cc(O)c(O)c5C)[C@]4(C)CC[C@@]3(C)[C@@H]2C1
active: [7] 7.93%
inactive: [1] 36.9% | [2] 90.2% | [3] 112% | [4] 60.5% | [5] 42% | [6] 33.8% | [8] 28.3% | [9] 50.7% | [10] 91.3% | [11] 71.6% | [12] 71.7% | [13] 61.7% | [14] 50.6% | [15] 68.9% | [16] 53.3% | [20] 57.1% | [18] 38.4% | [19] 26.9%

CC[C@H](C)[C@H](NC(=O)[C@H]1CCCCN1C)C(=O)N(C)[C@H](CCc1nc(C(=O)N[C@@H](Cc2ccccc2)C[C@H](C)C(=O)OC)cs1)C(C)C
active: [2] -3.3% | [7] -22.1% | [20] -2.22% | [18] -21.2%
inactive: [1] 12.3% | [3] 56.3% | [4] 35.2% | [5] 10.2% | [6] 24.3% | [8] 41.5% | [9] 24% | [10] 65.6% | [11] 32.7% | [12] 47.3% | [13] 28.9% | [14] 43.5% | [15] 54.3% | [16] 29.3% | [19] 12.8%

COC(=O)C12CC(NC(=O)c3csc([C@@H](C[C@H](C(C)C)N(C)C(=O)[C@@H](NC(=O)[C@H]4CCCCN4C)C4CC4)OC(C)=O)n3)(C1)C2
active: [2] -8.13% | [7] -22.5% | [20] -5.31%
inactive: [1] 14.1% | [3] 43.4% | [4] 39.6% | [5] 11.8% | [6] 23.4% | [8] 58.6% | [9] 15.7% | [10] 60.1% | [11] 34.7% | [12] 59.8% | [13] 37.9% | [14] 48.5% | [15] 39.2% | [16] 33.6% | [17] 38.6% | [19] 17.2%

C/C(Cc1ccc(Cl)cc1)=C(\c1ccc(OCCN2CCOCC2)cc1)c1ccc(OC(=O)Cc2ccccc2)cc1
inactive: [1] 91.1% | [2] 79.5% | [3] 89.6% | [4] 101% | [5] 97.4% | [6] 81.9% | [7] 95.6% | [8] 84.5% | [9] 97% | [10] 99.7% | [11] 84.9% | [12] 93.3% | [13] 93.8% | [14] 67.5% | [15] 86.7% | [16] 104% | [17] 71.6% | [20] 98.6% | [19] 98.9%

c1cc2c(c3c1CCNC3)OCO2
inactive: [1] 102% | [2] 91.8% | [3] 86.8% | [4] 106% | [5] 92.6% | [6] 102% | [7] 101% | [8] 100% | [9] 95.7% | [10] 109% | [11] 101% | [12] 95.6% | [13] 100% | [14] 90.2% | [15] 101% | [16] 111% | [17] 91.1% | [20] 118% | [18] 101% | [19] 124%

COC(=O)[C@H](C[C@H](Cc1ccccc1)NC(=O)c1csc([C@@H](C[C@H](C(C)C)N(C)C(=O)[C@@H](NC(=O)[C@H]2CCCCN2C)C(C)C)OC(C)=O)n1)NC(=O)OCc1ccccc1
inactive: [1] 13.6% [8.5 µM] | [3] 22.7% [8.5 µM] | [4] 16.3% [8.5 µM] | [5] 14.6% [8.5 µM] | [6] 32.4% [8.5 µM] | [8] 23.8% [8.5 µM] | [9] 13.8% [8.5 µM] | [12] 54.7% [8.5 µM] | [14] 32.3% [8.5 µM] | [15] 44.2% [8.5 µM] | [16] 13.5% [8.5 µM] | [17] 34.9% [8.5 µM]
active: [2] -2.9% [8.5 µM] | [7] -13.3% [8.5 µM] | [10] -69.7% [8.5 µM] | [11] 5.82% [8.5 µM] | [13] 9.35% [8.5 µM] | [18] -30.3% [8.5 µM] | [19] 6.6% [8.5 µM]

COc1ccc(O)c(CNC(=O)CN2CCCC2=O)c1
inactive: [1] 103% | [2] 104% | [3] 81.3% | [4] 103% | [5] 103% | [6] 92.1% | [7] 107% | [8] 96.6% | [9] 99.4% | [10] 99.4% | [11] 103% | [12] 100% | [13] 97.6% | [14] 98.7% | [15] 105% | [16] 99.7% | [17] 97.4% | [20] 93.6% | [18] 142% | [19] 26.4%

— PubChem BioAssay (NCI)
